# ROC1-CUL1 inh – blocks human RBX1-Cullin-1 di-ubiquitin formation | inhibition, % at 10 µM | AID 1347404 | in vitro K48 di-Ub FRET, acceptor:donor ratio, 45 min | actives 0.6% (n = 140,000); in the data active = inhibition above about 25%
# Target sequence (P62877 whole entry, looked up): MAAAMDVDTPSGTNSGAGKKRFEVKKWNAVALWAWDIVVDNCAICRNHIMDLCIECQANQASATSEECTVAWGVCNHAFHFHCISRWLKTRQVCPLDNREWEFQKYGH
# Target sequence (Q13616 whole entry, looked up): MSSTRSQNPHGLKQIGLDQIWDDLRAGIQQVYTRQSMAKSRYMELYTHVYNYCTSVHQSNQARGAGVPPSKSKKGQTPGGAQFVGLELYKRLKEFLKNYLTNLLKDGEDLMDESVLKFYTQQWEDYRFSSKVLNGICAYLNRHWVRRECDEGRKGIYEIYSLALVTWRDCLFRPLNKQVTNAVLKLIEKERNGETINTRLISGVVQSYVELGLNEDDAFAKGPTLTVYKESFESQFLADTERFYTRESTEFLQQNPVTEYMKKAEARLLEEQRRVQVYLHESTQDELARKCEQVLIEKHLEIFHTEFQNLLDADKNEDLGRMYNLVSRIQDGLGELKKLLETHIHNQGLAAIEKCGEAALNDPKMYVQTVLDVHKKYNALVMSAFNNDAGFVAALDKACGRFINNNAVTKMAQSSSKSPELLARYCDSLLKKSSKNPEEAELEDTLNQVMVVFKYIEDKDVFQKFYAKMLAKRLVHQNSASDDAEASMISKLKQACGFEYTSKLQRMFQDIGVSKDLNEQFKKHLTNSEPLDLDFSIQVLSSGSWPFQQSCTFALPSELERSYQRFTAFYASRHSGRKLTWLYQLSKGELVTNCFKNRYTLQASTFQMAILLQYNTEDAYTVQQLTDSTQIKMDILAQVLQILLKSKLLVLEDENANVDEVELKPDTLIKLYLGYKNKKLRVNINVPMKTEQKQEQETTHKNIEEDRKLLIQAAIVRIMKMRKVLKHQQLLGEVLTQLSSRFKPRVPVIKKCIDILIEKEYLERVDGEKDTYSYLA
# Numbers stand for hits; i = inactive. Many of the other results were omitted from the sample, so hits are more common in it than they were.
SMILES,ROC1-CUL1 inh
COc1ccc(-n2nnnc2-c2cnc(N3CCOCC3)nc2C(F)(F)F)cc1,i
Cc1cccc(OCC(=O)NNc2ccc([N+](=O)[O-])cc2[N+](=O)[O-])c1,30.5
CCOc1ccc2c(c1)-c1c(ssc1=Nc1ccc(C(C)C)cc1)C(C)(C)N2,i
CCOc1cc(C=C2C(=O)NC(=S)NC2=O)cc(Cl)c1OCc1ccc(C(=O)O)cc1,50.4
COc1cc(/C=c2/sc3n(c2=O)C(c2ccccc2Cl)C2=C(N=3)c3ccccc3CC2)ccc1OCc1ccc2c(c1)OCO2 (centres undefined),i
CCCN1CC=C2C(C#N)C(=N)C(C#N)(C#N)C(c3cccc(Br)c3)C2C1 (centres undefined),i
CCOc1cccc(CNc2ccc(O)cc2)c1OCc1ccccc1Cl,i
Cc1ccccc1C(=O)NC(=S)N1CCN(C)CC1,i
COCc1c(C(=O)O)nnn1-c1ccc(Cl)cc1,i
CC(=O)Nc1sc2c(c1C(=O)c1ccccc1)CCCC2,i
Cc1cccc(OCC(=O)N/N=C/c2cccn2-c2ccc([N+](=O)[O-])cc2)c1,i
Cc1ccc2nc(-c3ccc(N4C(=O)CC(N5CCN(c6ccc([N+](=O)[O-])cc6)CC5)C4=O)cc3)sc2c1 (centres undefined),i
O=C(O)COc1ccccc1/C=C1\C(=O)Nc2ccc(Br)cc21,i
CN(C)/C=C1\C=C2C(=O)c3ccccc3N2C1=O,37.3
Cc1ccc2[nH]cc(-c3nnnn3-c3ccc(Br)cc3)c2c1,i
O=C(CCN1CCCCC1=O)NCc1ccc2[nH]c3c(c2c1)CCCC3,i
COC(=O)c1c(-c2ccccc2)nn(N2C(=O)c3ccccc3C2=O)c1C(=O)OC,i
O=C(/C=C/c1cccs1)c1ccc2c(c1)OCCO2,i
CN(C)CC/C=C(\c1ccccc1)c1cccc(C(F)(F)F)c1,i
O=C(CCc1cnccn1)N1CCCC(CCc2ccc(F)c(F)c2)C1 (centres undefined),i
COc1cc(CNCCSC)ccc1OCC(O)CN1CCCCCC1 (centres undefined),i
Cc1cc(/C=C2\C(=O)NC(=S)N(c3cccc(F)c3)C2=O)c(C)n1-c1cccnc1,78
CC1=C(C(=O)N2CCc3ccc(NC(=O)C4CCCO4)cc3C2)OCCO1 (centres undefined),i
CCCN1C(=O)/C(=C/c2cc(-c3ccccc3)n(-c3ccc(C(=O)OCC)cc3)c2-c2ccccc2)C(=O)N(c2ccccc2)C1=S,i
CCCC1=NN(c2ccccc2)C(=O)C1C1c2ccccc2Oc2c1c(CCC)nn2-c1ccccc1 (centres undefined),i
SMILES,ROC1-CUL1 inh
CC(C)NC(=O)C1CCN(C2CCN(C(=O)C(C)n3cnc4ccccc43)CC2)CC1 (centres undefined),i
COC(=O)c1cccc2c1N[C@@H](c1ccncc1)[C@H]1CC=C[C@@H]21,i
COc1ccccc1C(=O)NNc1nc(-c2ccc(NC(C)=O)cc2)cs1,i
Cc1ccc(N2NC(=O)/C(=C/c3ccc4c(c3)n(C)c(=O)n4C)C2=O)cc1Cl,i
CCOC(=O)C1=C(C)N=c2s/c(=C\c3cc(Cl)ccc3O)c(=O)n2C1c1ccc(OCC)cc1 (centres undefined),i
CCCc1[nH]nc2c1C(c1c(OC)ccc3ccccc13)C(C#N)C(=N)O2 (centres undefined),i
O=C1Nc2ccc(Br)cc2C1=Cc1nc2ccccc2c(=O)n1Cc1ccccc1,i
Fc1c(F)c(F)c2nc3c(cc2c1F)c(-c1ccccc1)nn3-c1ccccc1,i
CCc1[nH]nc2c1C(c1ccc(C)o1)C(C#N)C(=N)O2 (centres undefined),i
CC(=O)c1c(=O)n(O)cc2ccccc12,91.0
CCOC(=O)c1snc(C(=O)N2CCOCC2)c1N,i
Cc1nonc1C(=O)N=Nc1c2ccccc2c2nc3no[nH]c3nc12,45
CN1CC=C2C(C#N)C(=N)C(C#N)(C#N)C(c3ccc(Br)s3)C2C1 (centres undefined),44.8
N#C/C(=C/c1ccc([N+](=O)[O-])o1)C(=O)O,73.2
Cc1ccc(S(=O)(=O)NC(=O)Nc2cc(Cl)ccc2Oc2ccccc2)cc1,i
O=C(O)c1cccc(N2C(=O)/C(=C/c3ccc(Cl)cc3)SC2=S)c1,31.4
Cc1ccc(OCC(=O)Nc2ccccc2C)cc1,i
Cc1cccc(-c2cc(C(=O)Nc3cccc4c3C(=O)c3ccccc3C4=O)c3ccccc3n2)c1,i
O=C(N/N=C/c1cccc(Cl)c1)c1ccc([N+](=O)[O-])cc1,i
CCN=C1CC=C(Br)C=C(C(=O)/C=C/c2ccc(OC)c(OC)c2)C1=O,i
N#CC(c1nc2ccccc2[nH]1)S(=O)(=O)c1ccccc1 (centres undefined),i
CC(=O)CSc1nc2scc(-c3ccc(C)o3)c2c(=O)n1-c1ccccc1,i
CC(OC1CC(=O)CC2C(=O)c3c(O)ccc(O)c3C(=O)C12)c1ccc2ccccc2c1 (centres undefined),97
O=C(c1csc2nc(-c3ccc(F)cc3)cn12)N1CCN(CC2CC2)CC1,i
COC(=O)c1ccc(C(=O)OC)c(NC(=O)Cc2ccc(Br)cc2)c1,i
SMILES,ROC1-CUL1 inh
Cc1ccc(N2C(=O)NC(=O)/C(=C\c3cccs3)C2=O)cc1C,i
O=C(N/N=C1\CCCc2c1[nH]c1ccccc21)c1ccncc1,i
CCOc1cc(/C=C2\C(=O)NC(=O)N(c3ccc(Cl)cc3)C2=O)cc(Br)c1O,i
COc1ccc(CC(=O)NCc2nc(-c3ccc(NC(=O)Cc4ccccc4)cc3)oc2C)cc1,i
CCOc1cc(/C=C2\C(=O)NN(c3ccc(Cl)cc3)C2=O)c(Br)c(Br)c1O,73
Cc1cccc(C(=O)N2CCCC2C(=O)Nc2ccc(-n3ccnc3C)cc2)n1 (centres undefined),i
CCOC(=O)c1c(C)n(-c2ccccc2)c2ccc(OC(=O)c3ccccc3Cl)cc12,i
CCc1nnc(NC(=O)COC)s1,i
COC(=O)c1ccc(C(=O)OC)c(NC(=O)CCc2ccccc2)c1,i
Fc1ccccc1-c1cnnc(NCC(c2ccncc2)N2CCOCC2)n1 (centres undefined),i
O=C1NC(=S)NC(=O)C1=Cc1c(OCc2ccc(Br)cc2)ccc2ccccc12,58.4
O=C1S/C(=C\c2cc(Br)cc(Br)c2O)C(=O)N1c1ccc(Cl)cc1,31
CC1(C)OC(=O)C(C=NCc2ccccc2)C(=O)O1,i
COc1ccc(OCc2nnc(NC(=O)c3ccc(Br)cc3)s2)cc1,i
COc1ccc(-c2ccc3c(N)c(C(=O)Nc4ccc(I)cc4)sc3n2)cc1,i
Cc1[nH]c2ccccc2c1C(c1cc(O)ccc1Br)c1c(C)[nH]c2ccccc12,i
O=C(O)c1cc(NC2(c3ccccc3)C(=O)c3ccccc3C2=O)ccc1Cl,i
COc1cccc(-c2cccc(N3CCC(NC4CCCOC4)CC3)c2)c1 (centres undefined),i
CCOC(=O)C1=C(C)N=c2s/c(=C\c3cc(Br)c(O)c(OC)c3)c(=O)n2C1c1ccc(OC)cc1 (centres undefined),53.2
COc1ccc(C2C3=C(N=c4s/c(=C/c5c[nH]c6ccccc56)c(=O)n42)c2ccccc2CC3)cc1OC (centres undefined),i
CSc1c(C#N)c(N)nc2c(N=Nc3ccc(S(N)(=O)=O)cc3)c(N)nn12,84.4
O=C(c1ccc(OCCOc2ccccc2)cc1)N1CCOCC1,i
O=C1OC(c2ccc(Cl)cc2Cl)=N/C1=C/c1ccc(Cl)cc1Cl,i
O=C1S/C(=C\c2cc(Cl)c(O)c(Cl)c2)C(=O)N1c1cccc(Cl)c1,i
O=C1CC(=O)c2sc3nc(-c4ccccc4)ccc3c2N1,i
C[C@H](CCC(=O)O)[C@H]1CCC2C3CC[C@@H]4C[C@H](OC=O)CC[C@]4(C)C3CC[C@@]21C (some centres undefined),i
COc1ccc(-c2ccc(C3C4=C(CC(C)(C)CC4=O)OC(=N)C3C#N)o2)cc1 (centres undefined),i
C=CCOc1ccccc1C=C1N=C(c2ccc(N(C(C)=O)C(=O)c3ncn[nH]3)cc2)OC1=O,i
O=C1CC(NCc2nc3c(s2)CCCCC3)C(=O)N1c1ccc(Br)cc1 (centres undefined),i

# Screening results deposited in PubChem by Pan Lab, Icahn School of Medicine at Mount Sinai.
